{"source": "PubChem BioAssay (NCATS)", "note": "Inconclusive results are not listed. Where a call stands in place of a potency, no number is given. Active and inactive are the calls of the source. Calls follow the shape of the dose curve; as a rule, active = well fitted inhibition curve with a large enough effect; inconclusive = small, poorly fitted or top-dose-only effect, or effect the other way; inactive = no such curve, though single readings can be large or run the other way.", "data": [{"experiment": "High Content Imaging Cell-Based qHTS for Inhibitors of the mTORC1 Signaling Pathway in MEF Cells (AID 2667);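 also: Tsc2-/- p53-/- MEFs stably re-expressing wild-type Tsc2 exposed 24 h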", "conditions": "series mostly up to 38.3 µM", "in_short": "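MEF (Tsc2-/-, p53-/-, WT Tsc2 re-expressed); cpd 24 h, 37 °C; PFA fix; Alexa-488 anti-p-rpS6 Ser235/236, PI, Hoechst; IN Cell imaging; Hoechst/Alexa-488 intensity ratio; % active cells, thresholds set from rapamycin and DMSO wells.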", "values": [{"smiles": "CCCCNC(=O)NS(=O)(=O)c1ccc(C)cc1", "Potency": "inactive"}, {"smiles": "CN(C(=O)CCCOc1ccc2[nH]c(=O)ccc2c1)C1CCCCC1", "Potency": "inactive"}, {"smiles": "NC(Cc1ccc(Cl)cc1)C(=O)O", "note": "(centres undefined)", "Potency": "inactive"}, {"smiles": "COCCOC(=O)C1=C(C)NC(C)=C(C(=O)OC(C)C)C1c1cccc([N+](=O)[O-])c1", "note": "(centres undefined)", "Potency": "inactive"}, {"smiles": "CCN(Cc1ccncc1)C(=O)C(CO)c1ccccc1", "note": "(centres undefined)", "Potency": "inactive"}, {"smiles": "Fc1ccc(C(c2ccc(F)cc2)N2CCN(C/C=C/c3ccccc3)CC2)cc1", "Potency": "inactive"}, {"smiles": "Cc1scc2c1N(C(=O)CN1CCN(C)CC1)c1ccccc1NC2=O", "Potency": "inactive"}, {"smiles": "COc1cc(Cc2cnc(N)nc2N)cc(OC)c1OC", "Potency": "inactive"}, {"smiles": "CC(=O)Oc1cc(C(C)C)c(OCCN(C)C)cc1C", "Potency": "inactive"}, {"smiles": "CO[C@@]1(NC(=O)CSCC#N)C(=O)N2C(C(=O)O)=C(CSc3nnnn3C)CS[C@@H]21", "Potency": "inactive"}, {"smiles": "CC(=O)OCC1=C(C(=O)O)N2C(=O)[C@@H](NC(=O)Cc3cccs3)[C@H]2SC1", "Potency": "inactive"}, {"smiles": "CCn1ccnc1CC1COc2ccccc2O1", "note": "(centres undefined)", "Potency": "inactive"}, {"smiles": "CN(C)C(=O)Oc1ccc[n+](C)c1", "Potency": "inactive"}, {"smiles": "Cc1nnc(SCC2=C(C(=O)O)N3C(=O)[C@@H](NC(=O)Cn4cnnn4)[C@H]3SC2)s1", "Potency": "inactive"}, {"smiles": "CN(C)CC[C@@H](c1ccc(Br)cc1)c1ccccn1", "Potency": "inactive"}, {"smiles": "C[C@H](CS)C(=O)N1CCC[C@H]1C(=O)O", "Potency": "inactive"}, {"smiles": "CCOC(=O)C1=C(C)NC(C)=C(C(=O)OC)C1c1cccc(Cl)c1Cl", "note": "(centres undefined)", "Potency": "inactive"}, {"smiles": "Cc1ccc(S(=O)(=O)NC(=O)NN2CCCCCC2)cc1", "Potency": "inactive"}, {"smiles": "CNCCC(Oc1ccccc1OC)c1ccccc1", "note": "(centres undefined)", "Potency": "inactive"}]}]}
